This is an account of results in PubChem BioAssay AID1490 (National Center for Advancing Translational Sciences (NCATS), 2009).

Several values for one entry are separate records, joined by “and”; a condition that tells them apart may be missing. Identical values can stand only once. Among all 310,000 compounds or so, about 11,000 (3.5%) were called active. About 4% were inconclusive and are not listed. This is one part of a sample in which actives are shown more often than they occur. Some structures have more than one record in an assay (separate samples or runs), and their calls can disagree. Values without a mark were called inactive. Calls follow the shape of the dose curve; as a rule, active = well fitted inhibition curve with a large enough effect; inconclusive = small, poorly fitted or top-dose-only effect, or another doubt; inactive = no such curve, though single readings can be large or run the other way.
Potency is read from the fitted curve at half-maximal effect.

The target in the test is 4'-phosphopantetheinyl transferase ffp (Bacillus subtilis) (UniProt Q9F4F7). Briefly: qHTS Assay for Inhibitors of Bacillus subtilis Sfp phosphopantetheinyl transferase (PPTase).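 Also: the enzyme is Sfp with the accession as filed and its product quenches rhodamine fluorescence.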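 As to largest response in the series, negative = inhibition: 0% = enzyme reaction without inhibitor and -100% = no enzyme wells.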 The following applies: Biochemical Sfp PPTase activity. The method, boiled down:
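With Hepes-Na pH 7.6 buffer containing 10 mM MgCl2, Sfp (15 nM) modified BHQ-2-YbbR (12.5 uM) using rhodamine-CoA (5 uM). Two reads 30 minutes apart at 525/598 nm yielded each well's rate.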
A general note: In qHTS, concentration-response curves come from the screen itself.
For the molecule `O=C(OCC1O[C@@H](OC(=O)c2cc(O)c(O)c(O)c2)[C@@H](OC(=O)c2cc(O)c(O)c(O)c2)[C@@H](OC(=O)c2cc(O)c(O)c(O)c2)[C@@H]1OC(=O)c1cc(O)c(O)c(O)c1)c1cc(O)c(O)c(O)c1` (stereo not given in full), the Potency was 25.1 µM (active).
With `Cc1ccc(-c2nn(CCC#N)cc2C(=O)O)cc1C`, the largest response in the series, negative = inhibition is 25.7%.
On the same count and under the same terms, with `CC(C)(C)c1ccc(OC(=O)N2CCCCC2)cc1` the figure was -1.08%; with `CC(=O)c1c(O)n(C2CCCCCC2)c(=O)[nH]c1=O`, 6.22%; with `O=C(Nc1cccc2ccccc12)N1CCC2(CC1)OCCO2`, 0.463%.
With `O=C(O)c1ccccc1NC(=O)C1C2CCC(O2)C1C(=O)O` (stereo not given), the largest response in the series, negative = inhibition was 2.88%.
Still for that read-out and setting: with `CC[C@@H]1CN2CC[C@@H]1C[C@H]2[C@H](O)c1ccnc2ccc(OC)cc12` the figure was 6.78%; with `Cc1ccc(C2CN(C)CC2C(=O)c2ccc(F)cc2)cc1` (stereo not given), 15%; with `Fc1cccc(F)c1CN1CCN(Cc2c(F)cccc2F)CC1`, 16%.
In the case of `COc1ccc(N2C(=O)/C(=C/c3ccco3)C(=O)NC2=S)cc1`, the Potency was 11.2 µM (active).
As for `O=C1NC(=O)C(C/C=C/c2ccccc2)C(=O)N1`, the Potency was 70.8 µM (active).
As for `CCN1CC2C3CCC(C)(O3)C2C1` (stereo not given), the largest response in the series, negative = inhibition was 13.8%.
On the same count and under the same terms, the value for `CN(C)C1C(=O)C(C(N)=O)=C(O)[C@@]2(O)C(=O)C3=C(O)c4c(O)cccc4[C@@](C)(O)C3C[C@@H]12` (stereo not given in full) was -32.6%; that for `C[C@H]1CC[C@@]2(NC1)O[C@@H]1C[C@H]3[C@@H]4CC=C5C[C@@H](O)CC[C@]5(C)[C@@H]4CC[C@]3(C)[C@@H]1[C@@H]2C` was 7.1%.
Regarding `CN(C)P(=S)(Nc1ccccc1)C(Cl)(Cl)Cl` (stereo not given), the largest response in the series, negative = inhibition is 10.7%.
The same measure, in the same setting: with `CCOP(=S)(OCC)C(O)CCCCCn1c(=O)c(F)cn(C2CCCO2)c1=O` (stereo not given) the figure was 8.97%; with `Cc1ccc(N(C)C(=O)Oc2cccc3ccc(C)nc23)cc1`, 4.73%; with `CC(=NC1CCN(Cc2ccccc2)CC1)c1c(O)n(C)c(=O)n(C)c1=O`, 8.13%.
On the same count and under the same terms, the value for `O=C(Cc1ccccc1)N1CCN(C2CCCCCC2)CC1` was -9.44%.
Turning to `O=Cc1cn(Cc2ccc(F)cc2Cl)c2ccccc12`, the largest response in the series, negative = inhibition is 0.0934%.
As to `Cc1ncsc1CCCl`, the Potency is 79.4 µM (active).
For `CCC(=O)CC(c1ccc([N+](=O)[O-])cc1)c1c(O)c2ccccc2oc1=O` (stereo not given), the largest response in the series, negative = inhibition was 6.92%.
In the case of `CC[C@]1(O)C(=O)OCc2c1cc1n(c2=O)Cc2cc3ccccc3nc2-1`, the largest response in the series, negative = inhibition was 6.01%.
On the same count and under the same terms, the value for `CO[C@@H]1C[C@@H](C[C@H]2CC[C@H](C)[C@@H]([C@@H](C)C(=O)O)O2)O[C@]2(O[C@](C)([C@H]3CC[C@@](C)(C4OC([C@H]5O[C@@](O)(CO)[C@H](C)C[C@@H]5C)C[C@@H]4C)O3)C[C@H]2C)[C@@H]1C` (stereo not given in full) was 23.4%; that for `CC(=O)OC1C2CCC3C1(CC(O)[C@@]1(O)[C@@H](CC(O)C1(C)C)[C@]3(C)O)C[C@@]2(C)O` (stereo not given in full) was 6.04%; that for `COc1ccc(CCn2c(O)c(C=NC3CC3)c(=O)[nH]c2=O)cc1OC` was 12.3%.
On the same count and under the same terms, with `CN(C)CC1CCCCC1=O` (stereo not given) the figure was 9.1%.
On the same count and under the same terms, with `CCN1C[C@@]2(COC)CC[C@H](OC)[C@]34[C@@H]1[C@]1(OCO[C@@]15C[C@@H](OC)C1C[C@H]3[C@H]5[C@@H]1OC)[C@H](O)[C@@H]24` the figure was 4.99%.
On to `O=C1NC(=O)N(c2ccccc2)C(=O)/C1=C/c1ccc([N+](=O)[O-])s1`, for which the Potency is 35.5 µM (active).
Regarding `O=P1(Oc2ccccc2)CC(O)C(O)C(COCc2ccccc2)O1` (stereo not given), the largest response in the series, negative = inhibition is -2.12%.
Still for that read-out and setting: the value for `CN(C)CC1CCCCC1OC(=O)c1ccc(Cl)c(Cl)c1` (stereo not given) was -11.6%; that for `COc1ccccc1N=Nc1c(O)[nH]c(=S)[nH]c1=O` was -20.4%; that for `COC1=C[C@]23CCCN2CCc2cc4c(cc2[C@@H]3[C@@H]1O)OCO4` was 1.35%.
`CC(=O)Oc1ccccc1C(=O)Nc1ncc([N+](=O)[O-])s1`: the Potency was 50.1 µM (active) and the largest response in the series, negative = inhibition is -19.7%.
`CC[N+](C)(CC)CCC[n+]1c(-c2ccccc2)c2cc(N)ccc2c2ccc(N)cc21`: the Potency is 28.2 µM (active) and 50.1 µM (active).
Regarding `CCC(C)C(=O)O[C@@H]1C[C@@]2(C)C(c3ccoc3)OC(=O)CC23OC2(C)O[C@@]14[C@@]1(C)C(CC(=O)OC)C5(C)CC1(O)C(O)(C5OC(=O)C1(C)OC1C)C(OC(C)=O)[C@@]34O2` (stereo not given in full), the largest response in the series, negative = inhibition was 3.31%.
Take `COC(=O)N(c1ccc(OC)cc1)P1(=S)OCCC(C)O1` (stereo not given): the Potency is 12.6 µM (active).
Consider `CN(C)C(=O)Oc1cc(OC(=O)N(C)C)cc(C(O)CNC(C)(C)C)c1` (stereo not given), for which the largest response in the series, negative = inhibition is 2.1%.
On the same count and under the same terms, with `CO[C@H]1[C@@H](O)[C@@H](C)O[C@H](O[C@H]2[C@H](Oc3cccc4c(O)c5c(=O)oc6ccc(C)c7c(=O)oc(c34)c5c67)O[C@H](C)[C@H](O)[C@@H]2O)[C@@H]1O` the figure was -22.5%.
Regarding `C=CCN1C(=O)C2(C(C(=O)OCC)=C(N)Oc3c2c(=O)oc2ccccc32)c2ccccc21` (stereo not given), the largest response in the series, negative = inhibition is -13.3%.
On the same count and under the same terms, with `C[C@@H]1C[C@H]2CC[C@H](O2)[C@H](C)C(=O)O[C@@H](C)C[C@@H]2CC[C@@H](O2)[C@@H](C)C(=O)O[C@H](C)C[C@H]2CC[C@H](O2)[C@H](C)C(=O)O[C@@H](C)C[C@@H]2CC[C@@H](O2)[C@@H](C)C(=O)O1` the figure was 6.1%; with `O=C1CCc2cccc3c2N1CC3`, -2.12%.
`O=C1NC(=O)N(Cc2ccco2)C(=O)/C1=C\c1ccc(-c2ccc(F)cc2)o1`: the Potency was 31.6 µM (active).
Regarding `CC(C)(C)c1ccc(CN2C(=O)CN=C(c3ccccc3)c3ccccc32)cc1`, the largest response in the series, negative = inhibition was -3.66%.
In the case of `Cc1cc(C=C2C(=O)NC(=O)NC2=O)c(C)n1-c1ccncc1`, the Potency is 56.2 µM (active).
Same read-out and setting: with `COc1cc(Cn2c(N)c(C(=O)NCc3ccco3)c3nc4ccccc4nc32)cc(OC)c1OC` the figure was 56.2 µM (active).
On to `O=c1[nH]c(=O)n(-c2ccccc2)c(O)c1C=NC12CN3CN(CN(C3)C1)C2`, for which the largest response in the series, negative = inhibition is -28%.
Take `C[C@]12O[C@H](C[C@@]1(O)C(=O)O)n1c3ccccc3c3c4c(c5c6ccccc6n2c5c31)CNC4=O`: the largest response in the series, negative = inhibition was -2.27%.
As to `CCNC[C@H](O)c1cccc(O)c1`, the largest response in the series, negative = inhibition is 18.1%.
Still for that read-out and setting: the value for `Cc1c(C(=O)O)cccc1-n1c(C)cc(/C=C2\C(=O)NC(=O)N(c3ccc4c(c3)OCO4)C2=O)c1C` was -16.8%.
On the same count and under the same terms, the value for `C[C@H]1C/C=C/[C@@H]2[C@@H]3O[C@]3(C)[C@@H](C)[C@H]3[C@H](Cc4ccccc4)NC(=O)[C@]32OC(=O)O/C=C/[C@](C)(O)C1=O` was -0.438%; that for `c1ccc(CN2CC[C@@]3(CCCNC3)C2)cc1` was 1.98%; that for `O=C(N/N=C/c1ccc([N+](=O)[O-])o1)c1cc([N+](=O)[O-])cc([N+](=O)[O-])c1O` was -16.6%.
With `COc1cc(-n2c(=S)[nH]c3ccc(C)cc3c2=O)c(Cl)cc1Cl`, the largest response in the series, negative = inhibition was 4.46%.
